In all, about 410,000 compounds went through this assay and about 310 (0.076%) were called active. Entries that show only a call come without a potency. About 2% were inconclusive and are not listed. The call rests on the fitted dose curve; in most records, active means well fitted activation curve with a large enough effect; inconclusive means small, poorly fitted or top-dose-only effect, or another doubt; inactive means no such curve, though single readings can be large or run the other way. Only a selection was taken, and actives are over-represented in it overall.
Potency means the concentration at half of the fitted maximal effect.

Chain of Parathyroid hormone/parathyroid hormone-related peptide receptor (Homo sapiens) (Q03431 whole entry, looked up): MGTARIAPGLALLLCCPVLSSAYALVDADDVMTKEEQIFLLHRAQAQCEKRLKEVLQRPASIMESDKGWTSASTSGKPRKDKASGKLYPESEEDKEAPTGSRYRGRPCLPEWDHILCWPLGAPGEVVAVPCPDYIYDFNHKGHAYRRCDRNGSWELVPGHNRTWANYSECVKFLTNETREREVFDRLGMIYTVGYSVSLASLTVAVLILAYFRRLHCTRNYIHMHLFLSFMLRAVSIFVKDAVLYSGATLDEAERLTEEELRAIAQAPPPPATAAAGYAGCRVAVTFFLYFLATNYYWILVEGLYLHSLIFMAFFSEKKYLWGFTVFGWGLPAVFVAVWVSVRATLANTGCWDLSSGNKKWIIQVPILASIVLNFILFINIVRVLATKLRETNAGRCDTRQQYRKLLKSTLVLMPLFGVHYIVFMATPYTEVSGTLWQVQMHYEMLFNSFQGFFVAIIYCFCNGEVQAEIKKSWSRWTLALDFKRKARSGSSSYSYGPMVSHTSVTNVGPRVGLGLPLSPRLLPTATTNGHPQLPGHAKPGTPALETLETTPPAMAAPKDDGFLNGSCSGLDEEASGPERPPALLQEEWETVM

In the test the target is Parathyroid hormone/parathyroid hormone-related peptide receptor (Homo sapiens) (UniProt Q03431). The test is described as follows: qHTS for PTHR1 Agonists: Primary Screen. Further: nearly all actives have a fitted effect of over 55% in size. Particulars: HEK293 GP2 PTHR1 cells, GloSensor cAMP luminescence, 1 h; series mostly up to 115 µM. The text has this:
The goal of the proposed studies is to discover new compounds that act as potent agonists on the parathyroid hormone receptor type-1 (PTHR1). The PTHR1 plays critical roles in maintaining blood calcium and phosphate levels, as well as in controlling bone remodeling. PTHR1 agonists could thus be useful for treating diseases such as hypoparathyroidism and osteoporosis. In the former disease, an agonist drug would help maintain normal blood calcium and phosphate levels under conditions of parathyroid hormone deficiency. In the latter disease, an agonist drug would stimulate new bone formation and thus reduce the risk of fracture, under conditions of bone fragility, as occurs in aging.
To that end, we performed a quantitative high-throughput screening (qHTS) of the Molecular Libraries Probe Centers Network (MLPCN) compound libraries at the NIH Chemical Genomics Center (NCGC) for the parathyroid hormone receptor type-1 (PTHR1) using a unique HEK-293-derived cell line (GP2) that expresses the PTHR1 and a glosensor cAMP reporter construct.
NIH Molecular Libraries Probe Production Centers Network [MLPCN]
NIH Chemical Genomics Center [NCGC]
Assay Submitter (PI): Thomas Gardella, Massachusetts General Hospital
4 microL are dispensed into a 1536-well micro plate to yield 3,000 cells/well. The plates are then incubated overnight, after which 4 microL of 0.5 mM of BIoTium Luciferin plus 0.5 mM IBMX are added. They are then incubated at 37 degree for one hour before 23 nL of compounds are added through pinning and then incubated at 37 degree again for another hour. After the plates are kept at room temperature for 15 min before they are read on the ViewLux to measure luminescence.
On to `COC(=O)c1c(NC(=O)c2cc(=O)c3c(C)cc(C)cc3o2)sc2c1CCCC2`, for which the Potency result is “inactive”. Turning to `Cc1ccc(SCC(=O)Nc2ccc3oc(-c4ccccc4F)nc3c2)cc1`, the Potency result is “inactive”.

Consider `COCCNS(=O)(=O)c1cc(-c2nn3c(C)nnc3c3ccccc23)ccc1C`, for which the Potency entry is “inactive”.

Turning to `COc1ccccc1CNc1ccc(-c2nc(-c3ccccc3C)no2)cc1[N+](=O)[O-]`, the Potency result was “inactive”. As for `Cc1oc2ccc(O)c(CN3CCOCC3)c2c1C(=O)Nc1cccc(Cl)c1C`, the Potency entry is “inactive”. The entry for `CCOc1ccc(N(Cc2ccccc2)C(=O)c2nc(S(C)(=O)=O)ncc2Cl)cc1` is “inactive”; for `CCCC(=O)N1CCN(c2nc3c(OC)ccc(C)c3s2)CC1` it is “inactive”; for `O=c1c2cccnc2n(Cc2cccc(F)c2)c(=O)n1Cc1ccccc1Cl` it is “inactive”. Take `Cc1ccc(-c2nc3cccc(C)n3c2Nc2ccc3c(c2)OCCO3)cc1`: the Potency result was “inactive”.

In the case of `Fc1ccc(-n2ncc3c(Nc4ccc(Oc5ccccc5)cc4)ncnc32)cc1`, the Potency entry is “inactive”. As to `CCN(C(=O)Cn1cnc2sc(C)c(S(=O)(=O)N3CCN(c4ncccn4)CC3)c2c1=O)c1ccccc1F`, the Potency entry is “inactive”. With `COc1ccc(NC(=O)CSC2=Nc3ccccc3C3=NC(CC(=O)NCc4ccccc4OC)C(=O)N23)cc1Cl` (stereo not given), the Potency result is “inactive”. `CCC1=Nc2cc(C(=O)NCCCOC(C)C)ccc2Sc2ccc(C)cc21`: the Potency result was “inactive”. As for `CCc1cccc(C)c1NS(=O)(=O)c1ccc(-c2cc(C)no2)s1`, the entry is “inactive”; as for `COc1ccccc1CN1CCC(CNC(=O)c2cnn(-c3cccc(Cl)c3)c2C2CCN(C(=O)OC(C)(C)C)CC2)CC1`, “inactive”. As to `CCOC(=O)c1c(S(=O)(=O)N2CCCC(C(=O)NCc3ccc(F)cc3)C2)c(C)n(CC)c1C` (stereo not given), the Potency entry is “inactive”. For the compound `Cc1c(NC(=O)c2cc(=O)c3ccccc3o2)c(=O)n(-c2ccccc2)n1C`, the Potency result is “inactive”. For the compound `Cc1cc(OCC(=O)Nc2ncn[nH]2)c(C)c(C)c1Br`, the Potency result is “inactive”. For `COc1ccc(N(C)C(=O)C2CCN(S(=O)(=O)c3cc(Br)cc4c3N(C(C)=O)CC4)CC2)cc1`, the Potency result is “inactive”.

Take `Cc1ccccc1CSc1nc2c([nH]c3ccccc32)c(=O)n1C`: the Potency entry was “inactive”. Take `COc1ccc(CCNc2nc3c(-c4cccc(F)c4)nnn3c3ccccc23)cc1OC`: the Potency result was “inactive”.

For the compound `COc1ccccc1CNC(=O)CS(=O)(=O)c1cccc2nsnc12`, the Potency entry is “inactive”. Consider `Cc1cc(C)cc(NC(=O)Cn2nc(N3CCN(c4ccccc4)CC3)ccc2=O)c1`, for which the Potency result was “inactive”.

Consider `COc1ccc(S(=O)(=O)N2CCN(c3ccc(F)cc3)CC2)cc1-c1noc(C)n1`, for which the Potency result was “inactive”.

Consider `CCc1ccc(NC(=O)CCS(=O)(=O)c2cc3c(cc2Cl)NC(=O)CO3)cc1`, for which the Potency entry is “inactive”.

Take `COC(=O)c1ccc(NC(=O)CCc2c(C)nc3c(c(C)nn3-c3ccc(C)cc3)c2C)cc1`: the Potency result is “inactive”.

As for `CN1C(=O)c2ccccc2Sc2ccc(NC(=O)Cc3ccc(Cl)cc3)cc21`, the Potency result is “inactive”. Turning to `Cn1c(=O)c(C(=O)O)nn(-c2ccccc2)c1=O`, the Potency entry is “inactive”.

Turning to `CCN(CC)S(=O)(=O)c1ccc2c(c1)N(CC(=O)NCC(C)c1ccccc1)C(=O)CO2` (stereo not given), the Potency result was “inactive”. As for `COc1cc(Cl)c(NC(=O)C(NS(=O)(=O)c2cccs2)C(C)C)c(OC)c1` (stereo not given), the entry is “inactive”. As for `Cc1nn2c(=O)cc(COC(=O)CNC(=O)c3ccc(F)cc3)nc2s1`, the entry is “inactive”; as for `COC(=O)c1cc(NC(=O)c2sc3ccccc3c2Cl)cc(C(=O)OC)c1`, “inactive”.

Regarding `CCOc1ccc(CNCc2c(C(=O)O)c(C)n(Cc3cccc(OC)c3)c2C)cc1OC`, the Potency result is “inactive”. Turning to `Cc1ccc(OCC(=O)Nc2ccc(Cl)c(-c3nc4ccccc4[nH]3)c2)cc1C`, the Potency result is “inactive”. The entry for `Cc1ccc(C)n1-c1nnc(N2CCC(C(=O)NCc3ccccc3Cl)CC2)s1` is “inactive”; for `COC(=O)c1cc2occc2n1Cc1nc(-c2ccc(C)cc2)oc1C` it is “inactive”. As for `Cc1ccc(-c2cnc(NCc3ccc(C(C)C)cc3)n2C)cc1`, the entry is “inactive”; as for `CCOc1ccc(OCC)c(NC(=O)c2c(C)nn(-c3ccccc3)c2-n2cccc2)c1`, “inactive”; as for `CCCS(=O)(=O)N1CCC(n2c(C(F)(F)F)nc3cccnc32)CC1`, “inactive”.

Turning to `O=C(CCS(=O)(=O)c1cc(Br)cc2c1N(C(=O)C1CC1)CC2)Nc1ccc(C(F)(F)F)cc1`, the Potency result was “inactive”. Consider `Cc1oc2ncnc(N3CCCCC3)c2c1C(=O)N1CCN(c2cccc(Cl)c2)CC1`, for which the Potency result was “inactive”.

For the compound `CCCCSc1ncnc2c1sc1nc(N3CCOCC3)c3c(c12)CCCC3`, the Potency is 79.4 µM (active). With `Cc1[nH]c2ccccc2c1C(c1ccccc1)c1cccs1` (stereo not given), the Potency entry was “inactive”. The entry for `COc1ccc(NC(=O)C2CCN(c3ccc(Sc4ccc(C)cc4)nn3)CC2)c(OC)c1` is “inactive”. Turning to `COc1ccc(CCNC(=O)c2nn(C)c3c2CSc2ccccc2-3)cc1OC`, the Potency result was “inactive”. On to `CCC(=O)N1CCc2cc(CNC(=O)Nc3ccccc3Cl)ccc21`, for which the Potency result was “inactive”. As for `C=Cc1ccc(Cn2c(C(=O)O)c(CNC3CCCC3)c3ccc(C)cc32)cc1`, the Potency result was “inactive”. Regarding `CCCCN(C)CCCNC(=O)CN1N=C(c2ccc(OC)cc2)CCC1=O`, the Potency result was “inactive”.

Turning to `Cc1ccc(Cn2c(C)c3cnn(CC(=O)NCc4ccccc4)c(=O)c3c2C)cc1`, the Potency entry is “inactive”.

As to `O=S(=O)(NCC(c1ccco1)N1CCOCC1)c1cc(F)ccc1F` (stereo not given), the Potency result was “inactive”. The entry for `COc1ccc(CNc2nc(-c3ccc(Cl)cc3)nn2C(=O)c2ccccc2)cc1` is “inactive”. The entry for `COc1ccc(OC)c(CNC(=O)CN2C(=O)CCn3nc(-c4cn(C)c5ccccc45)cc32)c1` is “inactive”; for `CCCCC12CN3CC(C)(CN(C1)C3c1ccc(O)c(OC)c1)C2=O` (stereo not given) it is “inactive”.

With `Cc1ccccc1-c1nc2scc(CCNC(=O)C(=O)Nc3ccc(F)cc3F)n2n1`, the Potency entry is “inactive”. With `COc1ccc(OC)c(-n2nnc(-c3nc(-c4cc(OC)c(OC)c(OC)c4)no3)c2C)c1`, the Potency entry is “inactive”.

The values are drawn from PubChem BioAssay AID743266 (National Center for Advancing Translational Sciences (NCATS), 2014).
